Test results: PubChem BioAssay AID1159580 (chemical genetic matrix, 2015)
Out of some 5,500 compounds screened, about 2,000 (36%) were called active. Not shown: some 18% with an inconclusive outcome. Cut-off read from the data, not from the text of the source: active = normalized growth mostly below about 0.91 (no sharp cut-off); inconclusive = no clear call, values can overlap the other calls; inactive = mostly above about 0.92. The list shows a part of the results.

Test: chemical genetic growth profiling, strain panel (AID 1159580);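 note: tested at 20 µM; growth read once vehicle control cultures reached saturation at 30 °C; 1 = growth at the plate median or of vehicle wells; lower values mean less growth of the strain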
Details: growth OD

Measured: normalized growth

COc1cc(-c2coc3cc(O[C@@H]4O[C@H](CO)[C@@H](O)[C@H](O)[C@H]4O)c(OC)c(O)c3c2=O)cc(O)c1OC
inactive: S. cerevisiae deletion strains, locus YJR066W, strain TOR1, hits give low values 0.988 | S. cerevisiae deletion strains, locus YKL009W, strain mrt4, hits give low values 1.02 | S. cerevisiae deletion strains, locus YKL068W, hits give low values 0.995 | S. cerevisiae deletion strains, locus YKL085W, strain MDH1 (second series), hits give low values 0.997 | S. cerevisiae deletion strains, locus YKL085W, strain MDH1, hits give low values 0.997 | S. cerevisiae deletion strains, locus YKL160W, strain elf1, hits give low values 0.993 | S. cerevisiae deletion strains, locus YKR001C, strain vps1, hits give low values 1.01 | S. cerevisiae deletion strains, locus YKR026C, strain gcn3, hits give low values 0.997 | S. cerevisiae deletion strains, locus YKR091W, strain srl3, hits give low values 1 | S. cerevisiae deletion strains, locus YLL001W, strain dnm1, hits give low values 0.965 | S. cerevisiae deletion strains, locus YLL026W, hits give low values 0.995 | S. cerevisiae deletion strains, locus YLL041C, strain sdh2, hits give low values 1 | S. cerevisiae deletion strains, locus YLR027C, strain aat2, hits give low values 0.997 | S. cerevisiae deletion strains, locus YLR039C, strain RIC1, hits give low values 1.02 | S. cerevisiae deletion strains, locus YLR058C, strain SHM2, hits give low values 1.01 | S. cerevisiae deletion strains, locus YLR102C, strain apc9, hits give low values 0.994 | S. cerevisiae deletion strains, locus YLR113W, strain HOG1, hits give low values 0.975 | S. cerevisiae deletion strains, locus YLR221C, strain rsa3, hits give low values 0.993 | S. cerevisiae deletion strains, locus YLR258W, strain gsy2, hits give low values 0.984 | S. cerevisiae deletion strains, locus YLR262C, strain YPT6 (second series), hits give low values 1 | S. cerevisiae deletion strains, locus YLR262C, strain YPT6, hits give low values 1 | S. cerevisiae deletion strains, locus YLR268W, strain sec22, hits give low values 1.03 | S. cerevisiae deletion strains, locus YLR320W, strain mms22, hits give low values 0.986 | S. cerevisiae deletion strains, locus YLR330W, strain CHS5, hits give low values 1.01 | S. cerevisiae deletion strains, locus YLR342W, strain FKS1 (second series), hits give low values 1.05 | S. cerevisiae deletion strains, locus YLR342W, strain FKS1, hits give low values 0.994 | S. cerevisiae deletion strains, locus YLR357W, strain rsc2, hits give low values 0.956 | S. cerevisiae deletion strains, locus YLR370C, strain arc18, hits give low values 1 | S. cerevisiae deletion strains, locus YLR371W, strain rom2, hits give low values 1.01 | S. cerevisiae deletion strains, locus YLR384C, strain iki3, hits give low values 0.988 | S. cerevisiae deletion strains, locus YLR418C, strain cdc73, hits give low values 1.02 | S. cerevisiae deletion strains, locus YML016C, strain PPZ1, hits give low values 0.981 | S. cerevisiae deletion strains, locus YML032C, strain rad52, hits give low values 1.01 | S. cerevisiae deletion strains, locus YML120C, strain ndi1, hits give low values 0.99 | S. cerevisiae deletion strains, locus YML124C, strain tub3, hits give low values 0.99 | S. cerevisiae deletion strains, locus YMR058W, strain fet3, hits give low values 0.998 | S. cerevisiae deletion strains, locus YMR078C, strain ctf18, hits give low values 0.981 | S. cerevisiae deletion strains, locus YMR125W, strain sto1, hits give low values 0.99 | S. cerevisiae deletion strains, locus YMR129W, hits give low values 0.996 | S. cerevisiae deletion strains, locus YMR205C, strain PFK2, hits give low values 0.981 | S. cerevisiae deletion strains, locus YMR223W, strain ubp8, hits give low values 1 | S. cerevisiae deletion strains, locus YMR231W, strain pep5, hits give low values 0.997 | S. cerevisiae deletion strains, locus YMR307W, strain GAS1, hits give low values 1.04 | S. cerevisiae deletion strains, locus YNL067W, strain RPL9B, hits give low values 0.994 | S. cerevisiae deletion strains, locus YNL071W, strain lat1, hits give low values 1.01 | S. cerevisiae deletion strains, locus YNL128W, strain TEP1, hits give low values 1.01 | S. cerevisiae deletion strains, locus YNL183C, strain NPR1, hits give low values 0.962 | S. cerevisiae deletion strains, locus YNL209W, strain ssb2, hits give low values 0.989 | S. cerevisiae deletion strains, locus YNL233W, strain BNI4, hits give low values 1 | S. cerevisiae deletion strains, locus YNL248C, strain rpa49, hits give low values 0.988 | S. cerevisiae deletion strains, locus YNL250W, strain rad50, hits give low values 0.964 | S. cerevisiae deletion strains, locus YNL271C, strain bni1, hits give low values 0.978 | S. cerevisiae deletion strains, locus YNL298W, strain CLA4, hits give low values 0.989 | S. cerevisiae deletion strains, locus YNL307C, strain MCK1, hits give low values 0.99 | S. cerevisiae deletion strains, locus YNL322C, strain KRE1 (second series), hits give low values 0.977 | S. cerevisiae deletion strains, locus YNR049C, strain mso1, hits give low values 1.01 | S. cerevisiae deletion strains, locus YNR052C, strain pop2, hits give low values 0.964 | S. cerevisiae deletion strains, locus YOL012C, strain htz1 0.807 | S. cerevisiae deletion strains, locus YOL147C, strain pex11, hits give low values 1.01 | S. cerevisiae deletion strains, locus YOR001W, strain rrp6, hits give low values 0.948 | S. cerevisiae deletion strains, locus YOR061W, strain CKA2, hits give low values 0.999 | S. cerevisiae deletion strains, locus YOR069W, strain VPS5, hits give low values 0.986 | S. cerevisiae deletion strains, locus YOR070C, strain gyp1, hits give low values 1.01 | S. cerevisiae deletion strains, locus YOR080W, strain dia2, hits give low values 0.988 | S. cerevisiae deletion strains, locus YOR083W, strain WHI5, hits give low values 1.02 | S. cerevisiae deletion strains, locus YOR106W, strain vam3, hits give low values 0.98 | S. cerevisiae deletion strains, locus YOR136W, strain idh2, hits give low values 0.992 | S. cerevisiae deletion strains, locus YOR144C, strain elg1, hits give low values 0.996 | S. cerevisiae deletion strains, locus YOR184W, strain ser1, hits give low values 1.05 | S. cerevisiae deletion strains, locus YOR231W, strain MKK1, hits give low values 1.05 | S. cerevisiae deletion strains, locus YOR265W, strain rbl2, hits give low values 1.01 | S. cerevisiae deletion strains, locus YOR270C, strain vph1, hits give low values 1.02 | S. cerevisiae deletion strains, locus YOR290C, strain snf2, hits give low values 1 | S. cerevisiae deletion strains, locus YOR316C, strain cot1, hits give low values 0.985 | S. cerevisiae deletion strains, locus YPL051W, strain arl3, hits give low values 0.961 | S. cerevisiae deletion strains, locus YPL055C, strain LGE1, hits give low values 1.05 | S. cerevisiae deletion strains, locus YPL078C, strain atp4, hits give low values 0.993 | S. cerevisiae deletion strains, locus YPL106C, strain sse1, hits give low values 0.962 | S. cerevisiae deletion strains, locus YPL240C, strain hsp82, hits give low values 1 | S. cerevisiae deletion strains, locus YPL256C, strain CLN2, hits give low values 1.02 | S. cerevisiae deletion strains, locus YPR119W, strain clb2, hits give low values 0.982 | S. cerevisiae deletion strains, locus YPR141C, strain kar3, hits give low values 0.977 | S. cerevisiae deletion strains, locus YPR163C, strain tif3, hits give low values 0.986 | S. cerevisiae deletion strains, locus YPR167C, strain met16, hits give low values 0.993 | S. cerevisiae deletion strains, strain wtn01, hits give low values 1.01 | S. cerevisiae strains, strain wild type, hits give low values 1.01
